HT1080-NT tox: qHTS for induction of synthetic lethality in tumor cells producing 2HG: qHTS for the HT-1080-NT fibrosarcoma cell line; AID 686970, 2013; HT-1080-NT fibrosarcoma viability, CellTiter-Glo ATP luminescence, 48 h; 360,000 tested, 1.6% active; Potency, µM (titrated, usually from 46.1 µM), for inactives: at the top dose activity, negative = less viability, usual class: cytotoxic;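 note: NT is the 2HG producing partner of a matched IDH1 knockdown line; 0% = DMSO-treated cells and -100% = media-only wells without cells; nearly all actives have a fitted effect of over 55% in size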
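Fibrosarcoma NT cells, 750 per well in 5% FBS RPMI, were exposed to compound for 48 hours. Viability: CellTiter-Glo luminescence.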
DT40 TDP1 CPT: qHTS for Inhibitors of human tyrosyl-DNA phosphodiesterase 1 (TDP1): qHTS in cells in presence of CPT; Potency, µM (highest dose often 46.2 µM), for inactives: at the top dose activity change, negative = growth inhibition, usual class: inhibitors; chicken DT40 Tdp1-/-;hTDP1 cells + 20 nM CPT, ATP luminescence, 48 h; AID 686979, 2013; 420,000 tested, 12% active; note: nearly all actives have a fitted effect of over 55% in size
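Cell growth measured by CellTiter-Glo luminescence after a minimum 48 h, 37 C compound exposure with 20 nM CPT in Tdp1-knockout DT40 cells stably expressing hTDP1, seeded 400/well; qHTS titration format.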
TDP1 cell noCPT: qHTS for Inhibitors of human tyrosyl-DNA phosphodiesterase 1 (TDP1): qHTS in cells in absence of CPT; DT40 Tdp1-/- hTDP1 cells, no CPT, ATP luminescence, 48 h; Potency, µM (titrated, usually from 46.2 µM), for inactives: at the highest dose activity change, negative = growth inhibition, hits mostly inhibitors; 420,000 tested, 15% active; AID 686978, 2013; note: nearly all actives have a fitted effect of over 55% in size
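DT40 Tdp1-/-;hTDP1 cells, no CPT (DMSO vehicle only), 400 cells/well; compounds pin-transferred; ≥48 hr, 37 °C; CellTiter-Glo 30 min RT dark, luminescence read.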
KB-3-1 tox: qHTS assay for MDR1-selective chemotherapeutics: Primary screen using the parental adenocarcinoma cell KB-3-1; KB-3-1 viability, CellTiter-Glo ATP luminescence, 72 h; AID 1347075, 2019; Potency, µM (top dose mostly 46.1 µM), most hits filed as cytotoxic; 400,000 tested, 1.4% active; note: nearly all actives have a fitted effect of over 60% in size
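Here the drug-naive KB-3-1 line serves as comparator for MDR sub-line selectivity; cells received compound titrations, 72 h at 37 °C, then CellTiter-Glo readout.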
HT1080 IDH1KD tx: qHTS for induction of synthetic lethality in tumor cells producing 2HG: qHTS for the HT-1080-IDH1KD cell line. Potency, µM (doses to about 46.1 µM), for inactives: at the top dose activity, negative = toxicity, most hits filed as cytotoxic. 360,000 tested, 2% active. HT-1080 IDH1 knockdown viability, ATP luminescence, 48 h. AID 686971, 2013;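 note: 0% = DMSO wells and -100% = cell-free medium wells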
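Luminescent ATP read-out (CellTiter-Glo, 10 min at room temperature) after 48 h compound exposure at 37 °C gave viability of IDH1-knockdown HT-1080 cells. Activity was normalised to DMSO and cell-free wells, then fitted as concentration-response curves.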
KB-V1 MDR tox: qHTS assay for MDR1-selective chemotherapeutics: Primary screen using the drug-selected MDR subline cells KB-V1. 400,000 tested, 3.4% active. KB-V1 MDR cells viability, CellTiter-Glo, 72 h. Potency, µM (titrated, usually from 46.1 µM), usual class: cytotoxic. AID 1347076, 2019; note: nearly all actives have a fitted effect of over 60% in size
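Cells of the MDR subline KB-V1 are plated, dosed with compound at multiple concentrations, and incubated 72 h at 37 degrees C; CellTiter-Glo is then added and luminescence read after 10 min.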
* marks the source's active call; other numbers are inactive results; i = inactive; u = inconclusive; x = no result given; [ ] = dose if it differs, or a comment. Most compounds without a hit are left out; they make up all but 19% or so of the library. Calls come from the whole dose curve; as a rule, active = well fitted curve in the direction sought with a large enough effect; inconclusive = small, poorly fitted or top-dose-only effect, or another doubt; inactive = no such curve, though single readings can be large; an effect the other way counts as inactive or inconclusive. Unless noted, % is set by controls: 0 for no effect and ±100 for the full control effect; potency is the fitted concentration of half-maximal effect.

SMILES | HT1080-NT tox | DT40 TDP1 CPT | TDP1 cell noCPT | KB-3-1 tox | HT1080 IDH1KD tx | KB-V1 MDR tox
CN(CC(=O)Nc1ccc(F)cc1)C(=O)c1ccc(OCc2ccccc2)cc1 | -7% | -24% | -10% | i | -16% | i
CC(C)CC(=O)Nc1cc(-c2ccccc2F)nn1-c1ccccc1 | x | 26µM* | 12µM* | i | x | i
CCCc1cc(=O)oc2cc(C)cc(OC(=O)c3ccco3)c12 | -6% | 23µM* | 18µM* | i | 7% | u
Cc1nc(C)c(-c2ccc(SCC(=O)Nc3cccc(F)c3)nn2)s1 | u | 16µM* | 23µM* | i | -17% | u
COCc1c(C#N)c(NCc2cc(OC)c(OC)c(OC)c2)nc(C)c1[N+](=O)[O-] | -13% | 18µM* | 21µM* | u | -22% | 5.2µM*
Cc1c(N=NC2=C(O)CC(C)(C)CC2=O)c(=O)n(-c2ccccc2)n1C | 1% | u | u | i | 0% | u
Cc1oc2ncn(CC(C)C)c(=O)c2c1C(=O)NCCc1ccc(Cl)cc1 | x | u | 15µM* | i | x | i
Cc1ccc2nc(-c3ccsc3)c(Nc3ccccc3C)n2c1 | x | 6.5µM* | 7.3µM* | i | x | i
CNS(=O)(=O)c1cccc(C(=O)OCC(=O)NC2CCCC(C)C2C)c1 (stereo not given) | 9% | 0% | 18% | i | 16% | u
Cc1ccc(NC(=O)NC(=O)CN2C(=O)NC3(CCCCCCC3)C2=O)c(C)c1 | -8% | -25% | -15% | i | u | i
Cc1ccc(Cl)cc1N1CCN(C(=O)C2CCN(c3nnc(-n4cccc4)s3)CC2)CC1 | -16% | u | 16µM* | u | -19% | i
CC1CCN(C(=O)c2cc3c(=O)n(C)c4ccccc4c3s2)CC1 | x | 12µM* | u | i | x | i
O=C(O)c1ccccc1NC(c1ccccc1)c1ccc2cccnc2c1O (stereo not given) | -22% | 15µM* | u | u | 8.2µM* | u
Cc1cc(-n2c(SCC(=O)Nc3ccc(Br)cc3)nc3n[nH]c(C)c3c2=N)ccc1Cl | 1% | u | u | u | -4% | i
C=CCNC(=S)NNC(=O)c1ccc(Br)cc1 | 11% | u | u | 15µM* | 4% | 12µM*
CC(=O)Nc1ccc(S(=O)(=O)NCCOc2ccc(Cl)cc2C)cc1 | -26% | 23µM* | 13µM* | 8.2µM* | -15% | i
Cc1c(OCC(=O)C(C)(C)C)ccc2c(-c3ccccc3)cc(=O)oc12 | 3% | u | 16µM* | i | -6% | i
CCCCc1nn2c(=O)cc(COC(=O)c3cccc(OC)c3)nc2s1 | x | u | -27% | i | x | u
COc1ccc(Cn2cc(CN3CCc4onc(-c5ccc(Br)cc5)c4C3=O)nn2)cc1 | u | 16µM* | 21µM* | u | u | 21µM*
CC(C)(O)CC[C@@H](O)[C@](C)(O)[C@H]1CC[C@@]2(O)C3=CC(=O)[C@@H]4C[C@@H](O)[C@@H](O)C[C@]4(C)[C@H]3CC[C@]12C | 9% | -14% | 0% | i | 6% | i
O=C1C=C(c2cccc(Br)c2)C[C@@H](c2ccc(Cl)cc2)C1 | 0% | 16µM* | u | i | -16% | i
CC(C)CNC(=O)C(=O)NN=C1CCCCCC1 | 20% | -12% | -1% | u | 27% | i
COc1ccc(/C(N)=N/OC(=O)c2cccc([N+](=O)[O-])c2)cc1 | 12% | u | u | i | 11% | i
CNc1cnc(-c2ccc(F)c(F)c2F)cn1 | 11% | 0% | 3% | i | -4% | i
CC(/C=C/c1ccccc1)=N/NC(=O)c1cc([N+](=O)[O-])cc([N+](=O)[O-])c1 | -1% | 5.2µM* | 5.2µM* | u | 2% | i
SMILES | HT1080-NT tox | DT40 TDP1 CPT | TDP1 cell noCPT | KB-3-1 tox | HT1080 IDH1KD tx | KB-V1 MDR tox
COc1ccc(/C=N/NC(=O)c2nc(Cl)c(Cl)c(N)c2Cl)cc1COc1ccccc1F | -18% | 23µM* | u | i | -23% | i
COc1cc(OCc2ccccc2)c(C(=O)/C=C/c2ccc3c(c2)OCO3)c(OC)c1OC | -30% | u | u | u | u | u
COc1cc(/C=C2/SC(=O)N(Cc3ccccc3)C2=O)ccc1OCc1ccncc1 | 6% | 16µM* | 12µM* | u | 3% | i
CCN(c1ccccc1)c1cc(C)nc2ncnn12 | 1% | 3% | 2% | i | 4% | i
COC[C@H]1CCCN1[C@H]1CS(=O)(=O)N[C@@H]1COCc1ccccc1 | 26% | 2% | 1% | i | 19% | i
OC(COc1ccccc1)CN1CCN(C(c2ccccc2)c2ccccc2)CC1 (stereo not given) | -8% | u | u | i | -16% | u
CCc1ccc(-c2cc3c(N4CCN(c5ccccc5)CC4)nccn3n2)cc1 | x | u | 21µM* | i | x | i
CC(CCc1ccccc1)NC(=O)c1cccs1 (stereo not given) | -10% | -24% | u | i | -3% | i
CC1CN(c2nc(-c3ccccc3)nc3ccccc23)CC(C)O1 (stereo not given) | 3% | u | u | i | -3% | i
CS(=O)(=O)N(Cc1ccc(Cl)cc1)c1ccc(C(=O)NCCSc2ccccn2)cc1 | -19% | u | u | u | u | 5.8µM*
CCCC(=O)Oc1c(Sc2ccc(C)cc2)c(C)nn1-c1ccccc1 | x | -17% | -17% | x | x | x
Fc1ccc(NC(=S)Nc2ccc(F)c(Cl)c2)cc1Cl | u | 23µM* | 13µM* | u | u | u
Cc1cc(C)n(-c2nnc(C)n2/N=C/c2ccccc2O)n1 | 3% | 2% | -2% | i | 10% | i
COc1ccc(OC)c(N(CC(=O)NCCSc2ccccc2)S(C)(=O)=O)c1 | 1% | 0% | -13% | i | -2% | 23µM*
Clc1cccc(Cc2c(-c3ccccc3)nc3ccc(Cl)cn23)c1 | -22% | u | u | i | -18% | i
